# Results: ChEMBL document CHEMBL3988442, “University of Dundee, Small-Polar-MMV Screening Library” (2021)
# The whole screen tested about 66,000 compounds, of which about 960 (1.5%) showed an effect of 50% or more. The sample as a whole holds a higher share of strong results than the screen did.
# Test system: Trypanosoma brucei
# Assay: Trypanosoma brucei 72 hour study
# Format: functional, organism-based
# Design: scale not given: in the data most compounds retested in dose-response had high values
smiles,measurement,setting,value
CS(=O)(=O)NCCCNC(=O)c1cnc(-c2ccsc2)s1,Percent Effect,"30 µM, 30.03 µM",-7.977%
COCCOc1ccc(C(=O)N2CCCC(n3cncn3)C2)cn1 (configuration not stated),Percent Effect,"30.3 µM, […]",-14.96%
COc1ccc(CN2CCC3(CCCN(c4ncc(F)cn4)C3)C2)cc1.O=C(O)C(F)(F)F (configuration not stated),Percent Effect,"30 µM, 30.03 µM",46.33%
CN(C)CCn1c2c(ccc1=O)CC(NC(=O)NC1CCCC1)CC2.O=C(O)C(F)(F)F (configuration not stated),Percent Effect,"30.3 µM, […]",-38.22%
Cc1cnn(CCC(=O)N2CCN(C(=O)C(C)C)[C@@H]3CS(=O)(=O)C[C@@H]32)c1,Percent Effect,"30 µM, 30.03 µM",31%
CCCNC(=O)C1CCN(CC(O)c2ccc(C(F)(F)F)cc2)CC1 (configuration not stated),Percent Effect,"30.3 µM, […]",11.33%
CC(C)SCC(=O)NCc1cc2n(n1)CCCN(C1CCCCC1)C2,Percent Effect,"30 µM, 30.03 µM",-6.203%
Cc1cccc(C2(O)CCN(Cc3ccccc3N3CCCC3)CC2)c1,Percent Effect,"30.3 µM, […]",93.6%
Cc1cc(SCC(=O)O)nc2nn(CC(F)F)c(C)c12,Percent Effect,"30.3 µM, […]",-20.88%
CN(C)c1ccc(CN(CCCn2ccnc2)Cc2c[nH]cn2)cc1.O=C(O)CC(O)(CC(=O)O)C(=O)O,Percent Effect,"30.3 µM, […]",101.7%
O=C1NCC(c2ccc(Cl)cc2)Cc2[nH]c(CCN3CCOCC3)nc21 (configuration not stated),Percent Effect,"30.3 µM, […]",-6.17%
NC(=O)COc1ccc(C2NC(=O)CN2Cc2ccc(Br)cc2)cc1 (configuration not stated),Percent Effect,"30 µM, 30.03 µM",-15.28%
C1CCC(CNC2CCCN(Cc3noc(C4CC4)n3)C2)CC1 (configuration not stated),Percent Effect,"30.3 µM, […]",78.83%
O=C(CCSc1ccccc1F)N1CCN(c2cnccn2)CC1,Percent Effect,"30 µM, 30.03 µM",98.54%
Cc1csc2c(N3CCNC(C(=O)N4CCCC4)C3)ncnc12 (configuration not stated),Percent Effect,"30 µM, 30.03 µM",24.45%
O=C(C1CCCC1)N1CCC(c2ccnc(Nc3cnccn3)n2)C1 (configuration not stated),Percent Effect,"30.3 µM, […]",9.82%
NC[C@H]1CC[C@H](C(NC(=O)CC2CCCC2)c2ccccn2)CC1 (some centres not stated),Percent Effect,"30.3 µM, […]",-41.17%
O=C(O)C(F)(F)F.c1ccc2c(c1)N(CC1CCOC1)CC21CCN(c2cnccn2)CC1 (configuration not stated),Percent Effect,"30.3 µM, […]",99.95%
Cc1cccc(CN(Cc2cccnc2)C2CC(C)(C)NC(C)(C)C2)n1.O=C(O)CC(O)(CC(=O)O)C(=O)O,Percent Effect,"30.3 µM, […]",-21.3%
O=C(O)C(F)(F)F.O=C(O)C(F)(F)F.c1cnc(N2C[C@H]3CCN(CCN4CCCC4)C[C@H]3C2)cn1,Percent Effect,"30.3 µM, […]",4.729%
COCCn1cc(NC(=O)NCC(c2cccc(F)c2)N(C)C)cn1 (configuration not stated),Percent Effect,"30.3 µM, […]",9.218%
CCCC(=O)N(CCCN1CCOCC1)c1nc2c(C)c(C)ccc2s1.Cl,Percent Effect,"30.3 µM, […]",27.33%
Cc1nc(CN2CCC3(CC2)NC(=O)CC3c2ccccc2)cs1.O=C(O)C(F)(F)F (configuration not stated),Percent Effect,"30.3 µM, […]",10.42%
CCC1CN(C)c2ccccc2CN1C(=O)CCn1cncn1 (configuration not stated),Percent Effect,"30 µM, 30.03 µM",12.6%
COc1ccc(OCCc2sc(C3(O)CCCNCC3)nc2C)cc1.Cl (configuration not stated),Percent Effect,"30.3 µM, […]",34.01%
CCC1CCCCN1CCNC(=O)N1CCN(Cc2ccon2)CC1 (configuration not stated),Percent Effect,"30 µM, 30.03 µM",20.59%
CC(C)C(=O)NC1CC2(CCN(CC(=O)N(C)C)CC2)c2ccccc21.O=C(O)C(F)(F)F (configuration not stated),Percent Effect,"30.3 µM, […]",-88.42%
O=C(Cc1cccc(F)c1)N1C[C@H]2CN(Cc3ccccn3)C[C@H]2C1.O=C(O)C(F)(F)F,Percent Effect,"30.3 µM, […]",-6.988%
Cl.O=C(CCN1CCCC1)Nc1c2c(cc3c1CCC3)CCC2,Percent Effect,"30 µM, 30.03 µM",0.04304%
CCN1CCn2c(C)cnc2C12CCN(C(=O)NC)CC2.O=C(O)C(F)(F)F,Percent Effect,"30.3 µM, […]",-20.19%
CC(C)CNC(=O)[C@H]1CCS(=O)(=O)[C@@H]2CN(Cc3ccc(Cl)cc3)C[C@H]12.O=C(O)C(F)(F)F,Percent Effect,"30 µM, 30.03 µM",63.22%
COc1ccc(CN(Cc2c[nH]cn2)CC2CCCO2)c(OC)c1.O=C(O)CC(O)(CC(=O)O)C(=O)O (configuration not stated),Percent Effect,"30.3 µM, […]",4.059%
Cl.c1ncc(-c2ccc(C3CNCCO3)nc2)cn1 (configuration not stated),Percent Effect,"30.3 µM, […]",-18.07%
C/C(Cl)=C/CNC(=O)[C@H]1CC[C@]2(CC1)CN(C)C(=O)c1ccccc1O2,Percent Effect,"30.3 µM, […]",-12.03%
O=C(O)C(F)(F)F.O=C([C@H]1CCCO1)N1CCN(CCn2cccn2)c2ncccc2C1,Percent Effect,"30.3 µM, […]",-89.38%
CCOc1ncccc1CNC(=O)NC1CCOc2ccccc21 (configuration not stated),Percent Effect,"30.3 µM, […]",-12.87%
O=C(Nc1cccnc1)[C@H]1C[C@@H]2CN(Cc3ccc(F)cc3)C[C@H]1O2,Percent Effect,"30.3 µM, […]",-89.84%
CN1CCC(CCc2ccnc(NC(=O)c3ccccn3)c2)CC1,Percent Effect,"30.3 µM, […]",24.76%
CO[C@@H]1CCN(Cc2cnn(C)c2)[C@@H]2CN(Cc3cccnc3)C[C@@H]21.O=C(O)C(F)(F)F.O=C(O)C(F)(F)F.O=C(O)C(F)(F)F,Percent Effect,"30 µM, 30.03 µM",-0.5656%
Cc1ccc(CN(Cc2ccccn2)C2CC(C)(C)NC(C)(C)C2)s1.O=C(O)CC(O)(CC(=O)O)C(=O)O,Percent Effect,"30.3 µM, […]",71.04%
Nc1cc(C(=O)N2CCC(Oc3cccc(C(F)(F)F)c3)CC2)ccn1,Percent Effect,"30.3 µM, […]",19.92%
Cc1ccc(-c2cc(-c3c(C)nn(CCO)c3C)c(C#N)c(N)n2)cc1,Percent Effect,"30.3 µM, […]",33.48%
Cn1nccc1C(=O)N1CC[C@]2(C[C@H](OCc3ccccn3)CO2)C1.O=C(O)C(F)(F)F,Percent Effect,"30.3 µM, […]",-48.61%
Cc1ccc(CN2CCC3(CC2)CN(C(=O)c2cnccn2)CCO3)o1.O=C(O)C(F)(F)F,Percent Effect,"30.3 µM, […]",-12.58%
CC(C)C(=O)N1CC[C@H]2N(C)CC[C@@]2(C(=O)Nc2cccnc2)CC1.O=C(O)C(F)(F)F.O=C(O)C(F)(F)F,Percent Effect,"30.3 µM, […]",-93.75%
c1ccc(-c2nc(CCNc3nnc(C4CCC4)o3)no2)cc1,Percent Effect,"30.3 µM, […]",99.59%
CCCN(C(=O)c1cnccn1)c1nc2c(s1)CCc1c-2cnn1C,Percent Effect,"30.3 µM, […]",47.96%
Cc1cccc(CN2C[C@@H]3CN(C(=O)c4ccco4)C[C@@H]3C2=O)n1.O=C(O)C(F)(F)F,Percent Effect,"30.3 µM, […]",-11.66%
Cn1c(CCN2CCN(CCc3ccccc3)CC2)nc2ccccc21,Percent Effect,"30 µM, 30.03 µM",-13.15%
COc1ncccc1C(=O)N1CC[C@H]2C[C@@H](c3nccs3)O[C@@H]2C1,Percent Effect,"30 µM, 30.03 µM",-31.44%
CNC(=O)NCC(CO)Cc1cccc(OC(F)(F)F)c1 (configuration not stated),Percent Effect,"30 µM, 30.03 µM",-27.06%
NCC(CO)Cc1cccc(OC(F)(F)F)c1 (configuration not stated),Percent Effect,"30 µM, 30.03 µM",97.23%
NCC(CO)Cc1ccc(OC(F)(F)F)cc1 (configuration not stated),Percent Effect,"30 µM, 30.03 µM",-40.47%
CN1CCN(C(=O)c2n[nH]c3c2CN(C2CCOCC2)CC3)CC1.O=C(O)C(F)(F)F.O=C(O)C(F)(F)F.O=C(O)C(F)(F)F,Percent Effect,"30.3 µM, […]",-12.86%
Cc1cnn(C2CCCN(C(=O)c3cc4nc(C)ccc4o3)C2)c1 (configuration not stated),Percent Effect,"30.3 µM, […]",0.9394%
CCN1CC2(CC1=O)CN(Cc1ccc(C)o1)CCN(C(=O)C(C)C)C2.O=C(O)C(F)(F)F (configuration not stated),Percent Effect,"30 µM, 30.03 µM",-2.917%
COCCN1CCN(Cc2c(C3CCNCC3)[nH]c3ncccc23)CC1.Cl,Percent Effect,"30.3 µM, […]",1.283%
Cc1noc(C)c1C(=O)NCc1ccc(N2CCC(C)CC2)nc1,Percent Effect,10 µM,-31.9%
same,Percent Effect,"30.3 µM, […]",4.367%
COc1ccc(CC(=O)N2CCC[C@@H](N)[C@@H]2c2ccccc2F)cc1.Cl,Percent Effect,"30.3 µM, […]",4.872%
COc1cccc(CCC(=O)N2CCC[C@@H](N)[C@@H]2c2ccccc2F)c1.Cl,Percent Effect,"30.3 µM, […]",35.53%
N[C@@H]1CCCN(C(=O)Cc2c[nH]c3ccccc23)[C@H]1c1ccccc1F,Percent Effect,"30.3 µM, […]",82.48%
Cc1cc(C(=O)N2CCC3(CC2)C(=O)N(C)CCN3CC2CC2)c(C)o1.O=C(O)C(F)(F)F,Percent Effect,"30.3 µM, […]",5.817%
COCCN1C(=O)[C@]2(CC[C@@H]3CN(Cc4ccccc4F)C[C@@H]32)N=C1C.O=C(O)C(F)(F)F,Percent Effect,"30.3 µM, […]",-70.3%
COCc1nn(C(C)C)c2c1CCN(Cc1ccccn1)C2.O=C(O)C(F)(F)F.O=C(O)C(F)(F)F,Percent Effect,"30 µM, 30.03 µM",-4.66%
CCS(=O)(=O)N1CCC2(CN(c3ccsc3)C(=O)CN2C)C1.O=C(O)C(F)(F)F (configuration not stated),Percent Effect,"30 µM, 30.03 µM",-22.46%
Cc1nc(Nc2nncs2)cc(C2CCCN2C)n1 (configuration not stated),Percent Effect,"30.3 µM, […]",-36.12%
Cc1csc(Nc2cc(C3CCCCN3C)nc(C)n2)n1 (configuration not stated),Percent Effect,"30 µM, 30.03 µM",67.05%
CNCC(=O)N1CC(c2cc(Nc3nc(C)cs3)nc(C)n2)C1.Cl,Percent Effect,"30.3 µM, […]",20.55%
Cc1csc(Nc2cc(C3CN(C(C)C)C3)nc(C)n2)n1,Percent Effect,"30.3 µM, […]",84.55%
Cc1nc(Nc2nnc(C)s2)cc(C2CCCN2C)n1 (configuration not stated),Percent Effect,"30 µM, 30.03 µM",-13.78%
Cc1nc(Nc2nccs2)cc(C2CN(C(C)C)C2)n1,Percent Effect,"30.3 µM, […]",5.847%
Cc1cccc(CN2C[C@@H]3COC[C@]3(CNC(=O)c3cccn3C)C2)n1.O=C(O)C(F)(F)F.O=C(O)C(F)(F)F,Percent Effect,"30 µM, 30.03 µM",12.67%
O=C(O)C(F)(F)F.O=C(O)C(F)(F)F.c1cncc(OCc2noc3c2CN(Cc2cccs2)CC3)c1,Percent Effect,"30 µM, 30.03 µM",-9.325%
Cc1ccc(CN2CC[C@H]3[C@@H]2CCC(=O)N3CCN2CCCC2)s1.O=C(O)C(F)(F)F.O=C(O)C(F)(F)F,Percent Effect,"30 µM, 30.03 µM",11.06%
O=C(O)C(F)(F)F.O=C(c1cnc2ccccc2c1)N1CCC2(CCN2c2ncccn2)C1 (configuration not stated),Percent Effect,"30 µM, 30.03 µM",-41.44%
CN1CCCC(c2cccc(-c3cccc(F)c3)n2)C1 (configuration not stated),Percent Effect,"30.3 µM, […]",6.457%
CN1CCCC(c2cccc(-c3cccc(C(F)(F)F)c3)n2)C1 (configuration not stated),Percent Effect,"30.3 µM, […]",71.49%
CN1CCCC(c2cncc(-c3cccc(C(F)(F)F)c3)n2)C1 (configuration not stated),Percent Effect,"30.3 µM, […]",45.17%
CN(C)C(=O)Cn1c2c(ccc1=O)CCN(Cc1cnn(C)c1)CC2.O=C(O)C(F)(F)F,Percent Effect,"30.3 µM, […]",-19.86%
O=C(NCc1ccco1)[C@H]1CC[C@@H]2[C@@H](CCN2c2ncc(F)cn2)O1.O=C(O)C(F)(F)F,Percent Effect,"30 µM, 30.03 µM",-7.643%
Cc1ccc(N(C)S(=O)(=O)c2cc(C(=O)O)cs2)cc1,Percent Effect,"30.3 µM, […]",-13.08%
